Calls of active or inactive are those of the source. How the calls were made is not given here.
What follows are compounds tested on HIV-1 nucleocapsid protein NCp7 (binding to TG oligonucleotide) (assay: HIV Nucleocapsid (AID 346;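 further: potency is for inhibitors that block NC binding and lower polarization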)). Settings: HIV-1 NC / fluorescein-TGTGTGTG probe, fluorescence polarization.
Protocol: NCGC Assay Overview: HIV-1 nucleocapsid protein (HIV-1 NC) is a small (6.5 kDa) basic zinc-finger protein which participates in packaging of viral genomic RNA. The spacing and metal-chelating residues (3 Cys, 1 His) of the Cys-X2-Cys-X4-His-X4-Cys Zn fingers are conserved among all known retroviruses (J. Med. Chem. 1998, 41, 1371-1381). HIV-1 NC was assayed for its binding to the consensus sequence single-stranded 5'-TGTGTGTG. […] High salt was included to increase the stringency of binding and inhibitor screen. Reducing agents and zinc were present to stabilize the nucleocapsid zinc-finger protein.
NCGC Assay Protocol Summary: Buffer. Hepes pH 7.5, 250mM NaCl, 1uM ZnCl2. 0.004% polyethylene glycol 20000. TCEP (100 uM) and 2-Mercaptoethanol (5 mM), added fresh the day of the experiment. Reagents/Controls. 10 nM TG4xF only in columns 3 and 4 as negative control. 10 nM TG4xF/100 nM HIV-1 NC in columns 1, 2, 5-48. Titration of control compound NSC-13778 (from 20 mM, then 1:2) pin-transferred to column 2. Assay Steps. Two uL of reagents were dispensed to 1536-well Kalypsys black plates. The plates were centrifuged for 1 min at 1000 rpm. Compounds and controls (20 nL) were transferred via Kalypsys PinTool. The plates were incubated for 1 hr at room temperature, and then read on ViewLux (Perkin-Elmer). High-throughput CCD imager using fluorescein polarization filter set and 45 seconds exposure time.
In the case of `O=c1c(-c2ccccc2)nc2cnc(Oc3ccccc3)nc2n1Cc1cccs1`, the Potency is reported as > 20 µM (inactive). With `Cn1cccc1C(=O)N1CCC2(CC1)CN(c1ccncc1)C2` the Potency was > 20 µM (inactive). In the case of `N#Cc1cccc(NC(=O)N2CC[C@@]3(CCCN(C(=O)c4cc(C(F)(F)F)cc(C(F)(F)F)c4)C3)C2)c1`, the Potency is reported as > 20 µM (inactive). In the case of `CN1CCN(c2nc(-c3ccccc3C(F)(F)F)nc3ccccc23)CC1`, the Potency is reported as > 20 µM (inactive). With `COc1ccc(C(=O)N2CCC3(CCCN(CC(C)C)C3)CC2)cc1` the Potency was > 20 µM (inactive). In the case of `O=S(=O)(c1ccccc1)N1CCC2(CCN(Cc3ccncc3)CC2)CC1`, the Potency is reported as > 20 µM (inactive). For `Cc1cnc(CNc2nc(-c3ccc(C(=O)N(C)C)cc3)nc3ccccc23)cn1`, the Potency was > 20 µM (inactive). `Cc1noc(C)c1-c1ccc2ncnc(Nc3ccccc3)c2c1` was tested, and the Potency was > 20 µM (inactive). With `CC(=O)NCCNc1cc(-c2ccccc2C)ncn1` the Potency was > 20 µM (inactive). `O=c1c(CCc2ccccc2)nc2cnc(Nc3ccccc3)nc2n1C[C@H]1CCCO1` was tested, and the Potency was > 20 µM (inactive). For `COc1cccc(Cn2c(=O)c(-c3cccs3)nc3cnc(N4CCNCC4)nc32)c1`, the Potency was > 20 µM (inactive). In the case of `COc1ccccc1CNc1cc(-c2ccccc2Cl)ncn1`, the Potency is reported as > 20 µM (inactive). In the case of `COc1ccc(CNc2ccnc(-c3cccnc3)n2)c(OC)c1`, the Potency is reported as > 20 µM (inactive). In the case of `COCC(=O)N1CCC2(CCN(Cc3ccccc3)CC2)CC1`, the Potency is reported as > 20 µM (inactive). In the case of `CCNc1ncc2nc(C)c(=O)n(C)c2n1`, the Potency is reported as > 20 µM (inactive). For `CN1CCN(c2ncc3nc(-c4ccc(Cl)cc4)c(=O)n(-c4ccccc4)c3n2)CC1`, the Potency was > 20 µM (inactive). In the case of `O=C(c1ccncc1)N1CCC2(CCCN(c3ccncc3)C2)CC1`, the Potency is reported as > 20 µM (inactive). For `Cc1ccccc1-c1cncnc1NCc1cccnc1`, the Potency was > 20 µM (inactive). In the case of `O=C(c1cccc(F)c1)N1CCC2(CC1)CCN(c1ccncc1)CC2`, the Potency is reported as > 20 µM (inactive). With `COc1ccc(CNc2ncnc3ccc(-c4cccnc4)cc23)c(OC)c1` the Potency was > 20 µM (inactive). With `O=c1c(-c2ccccc2)nc2cnc(N3CCOCC3)nc2n1Cc1ccc(F)cc1` the Potency was > 20 µM (inactive). In the case of `c1ccc(C(c2ccccc2)N2CC[C@@]3(CCCNC3)C2)cc1`, the Potency is reported as > 20 µM (inactive). For `COc1ccc(NC(=O)N2CCC3(CC2)CCN(C(=O)c2cnccn2)CC3)cc1`, the Potency was > 20 µM (inactive). For `Cc1noc(C)c1C(=O)N1CCC2(CC1)CCN(c1cccc(-c3ccccc3)c1)CC2`, the Potency was > 20 µM (inactive). In the case of `COC(=O)N1CCC2(CC1)CN(C(=O)Nc1cccc(C#N)c1)C2`, the Potency is reported as > 20 µM (inactive). `COCCNc1ccnc(-c2ccccc2C)n1` was tested, and the Potency was > 20 µM (inactive). For `O=C(c1cc(C(F)(F)F)cc(C(F)(F)F)c1)N1CCC2(CCCN(Cc3nccs3)C2)CC1`, the Potency was > 20 µM (inactive). With `COCCn1c(=O)c(-c2cccc(C#N)c2)nc2cnc(N3CCOCC3)nc21` the Potency was > 20 µM (inactive). In the case of `CC(C)CN1CCC2(CC1)CCN(C(=O)c1ccncc1)CC2`, the Potency is reported as > 20 µM (inactive). `CN(C)C(=O)c1ccc(-c2ccc3ncnc(N4CCOCC4)c3c2)cc1` was tested, and the Potency was > 20 µM (inactive). For `COc1ccc(-c2nc3cnc(OC)nc3n(CCC#N)c2=O)cc1`, the Potency was > 20 µM (inactive). `O=C(Nc1ccccc1)N1CC2(CCN(C(=O)c3cccc(F)c3)CC2)C1` was tested, and the Potency was > 20 µM (inactive). With `COc1ccc(-n2c(=O)c(-c3ccc(F)cc3)nc3cncnc32)cc1` the Potency was > 20 µM (inactive). For `COc1ccc(Oc2ncc3nc(-c4ccccc4)c(=O)n(C[C@H]4CCCO4)c3n2)cc1`, the Potency was > 20 µM (inactive). For `COc1ccc(-c2nc3cnc(Nc4ccccc4)nc3n(Cc3cccs3)c2=O)cc1`, the Potency was > 16 µM (inactive). In the case of `Cn1cccc1C(=O)N1CCC2(CCN(C(=O)Nc3cccc(C#N)c3)CC2)CC1`, the Potency is reported as > 20 µM (inactive). With `COc1ccccc1CCn1c(=O)c(-c2ccc(Cl)cc2)nc2cncnc21` the Potency was > 20 µM (inactive). For `O=S(=O)(c1ccccc1)N1CCC2(CCCN(Cc3ccncc3)C2)CC1`, the Potency was > 20 µM (inactive). In the case of `CN(Cc1ccco1)c1ncncc1-c1ccccc1C(F)(F)F`, the Potency is reported as > 20 µM (inactive). For `O=C(Nc1ccccc1)N1CCC2(CC1)CCN(C(=O)c1csnn1)CC2`, the Potency was > 20 µM (inactive).

Reference: PubChem BioAssay (NCATS)
Potency means the concentration at half of the fitted maximal effect.
